# The list is not random: actives were taken first. Their share in the collection is about 1.4%.
# KCNH2 WT inh: KCNH2 (human, wildtype) channel inhibition | 340,000 tested, 0.37% active | Q12809 | activity change, % at 1.84 µM | U2OS, BacMam KCNH2, thallium flux FluxOr; stronger effect = lower value;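 active = maximum activity change below -70%; inconclusive = maximum activity change between -70% and -50%; inactive = maximum activity change above -50%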
#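 U2OS cells were transduced with wild-type KCNH2 virus (2.03 x 10^8 / mL) for 4 h at room temperature, then cultured overnight at 37 C. Thallium flux was read with FluxOr dye. Rate constants were normalized to DMSO controls.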
# Rango complex inh: Rango-importin beta binding inhibition. Rango CFP/YFP FRET sensor + importin beta, 45 min. Q14974. 340,000 tested, 0.031% active. AID 540263. Potency, µM (top dose mostly 92.2 µM); note: nearly all actives have a fitted effect of over 15% in size
#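 Inhibition scored from the CFP 486 nm/YFP 530 nm FRET ratio 45 min after adding 0.125 microM importin beta to 50 nM Rango biosensor preincubated 5 min with compound (room temperature, PBS with DTT, Tween-20, BSA). No-importin wells as positive control.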
# KCNH2 3.1 block: blocks the human KCNH2 3.1 channel isoform; activity change, % (tested at about 1.8 µM); AID 720553; 340,000 tested, 0.95% active; U2OS KCNH2 3.1, thallium flux FluxOr; stronger effect = lower value;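 active = maximum activity change below -70%; inconclusive = maximum activity change from -70% to -50%; inactive = maximum activity change above -50%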;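 note: thallium influx rate constant from kinetic fluorescence after stimulation buffer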
#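 U2OS cells transduced with KCNH2 3.1 mutant virus (1.77 x 10^8 /mL, 4 h), plated overnight at 37 C, loaded 45 min with FluxOr dye plus Red40 quencher. Thallium flux rate constant from kinetic reads after stimulation buffer, normalised to controls.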
# Rango release inh: prevents RanGTP from dissociating the Rango-importin beta complex; Biochemical FRET Rango-importin beta, RanGTP-induced dissociation; Potency, µM (top dose mostly 46.1 µM); 340,000 tested, 0.071% active; AID 540253; note: nearly all actives have a fitted effect of over 45% in size
#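 Two FRET readings bracket the reaction: one 5 min after compound meets Rango–importin beta, another 45 min after RanGTP-RCC1 (0.6 uM Ran, 0.2 uM RCC1, 2 mM GTP) is added. Only the second defines inhibition.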
# CCT chaperon mod: modulators of cytosolic chaperonin (CCT/TRiC) activity. purified chaperonin ATPase assay, HTRF ADP detection, 30 min. activity change, % (test concentration not listed), hits read low. 360,000 tested, 0.3% active; in the data active = activity change below about -30%
#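 TRiC (40 or 20 nM final, by batch activity) in 30 mM Tris pH 7.4, 100 mM KCl, 5 mM MgCl2, 1 mM DTT was treated with compound at 76 uM single dose, then 10 uM ATP, 30 min at 37 °C. ADP was read by HTRF Transcreener.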
# MmCpn inh: blocks the Methanococcus maripaludis chaperonin Mm-Cpn. 330,000 tested, 0.031% active. purified Mm-Cpn ATPase, ADP Transcreener TR-FRET. AID 504842. Potency, µM (top dose mostly 76.9 µM), hits mostly inhibitors; active = well fitted inhibition curve with a large enough effect; inconclusive = small, poorly fitted or top-dose-only effect; note: nearly all actives have a fitted effect of over 80% in size
#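 Purified archaeal Mm-CPN (25nM final) preincubated 10 min at 37degC with compound, then 10uM ATP for 30 min at 37degC; ADP measured by HTRF Transcreener TR-FRET; buffer 30 mM TRIS pH 7.4, 100mM KCl, 5mM MgCl2, 1mM DTT.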
# Numbers stand for hits; - = inactive; ? = inconclusive; . = no result shown; ! = a repeat was not active; [ ] = another dose, or the depositor's remark. Unless noted, calls come from the whole dose curve.
SMILES,KCNH2 WT inh,Rango complex inh,KCNH2 3.1 block,Rango release inh,CCT chaperon mod,MmCpn inh
CCOc1cc(C)nc(N2CCCC(C(=O)NCc3ccccc3F)C2)n1 (centres undefined),-,-,?,-,-41.2,-
CC1CCCCN1CCCNC(=O)c1cc(Br)c(Br)[nH]1 (centres undefined),-,-,-,-,-,-
CCN1C(=O)[C@H]2[C@@H](c3ccc(Cl)cc3)N3C(=O)CN(CCOC)C(=O)[C@@]3(C)[C@H]2C1=O,-,-,-,-,-,-
CNCc1c(OCc2ccc(F)cc2)ccc2ccccc12,-,-,-,-,-,-
C#Cc1ccc(CN2CCC(Oc3cc(C(=O)NC4CC4)ccc3OC)CC2)cc1,-99,-,-103,-,-,-
Cc1oc2c(c(C)cc3oc(=O)c(CC(=O)N[C@@H](C)C(=O)O)c(C)c32)c1C,-,?,-,-,-32.7,-
CCCN1CCN(CCCNC(=O)C2CCCN(c3nc4ccc(OCC)cc4s3)C2)CC1 (centres undefined),-,-,-,-,-,-
Cc1noc(C)c1S(=O)(=O)N(C)C[C@H]1Oc2c(NC(=O)Nc3ccc(C(F)(F)F)cc3)cccc2C(=O)N([C@H](C)CO)C[C@@H]1C,-,-,-,-,-,-
COc1ccccc1C(=O)Nc1ccnn1C1CCN(C/C=C/c2ccccc2)CC1,-121,-,-107,-,-,-
COc1ccc(S(=O)(=O)N2CCC(n3cnc4cc(C(F)(F)F)ccc43)CC2)cc1,-87.3,-,-85.8,-,-,-
O=C(CSc1nccc(=O)[nH]1)Nc1cccc2ccccc12,-,-,-,-,-,-
CCCC(C)C(=O)Nc1ncc(S(=O)(=O)c2ccc([N+](=O)[O-])cc2)s1 (centres undefined),-102,-,-106,-,-,-
COc1ccc(C2C(C#N)=C(N)OC(C(C)(C)C)=C2C#N)cc1OC (centres undefined),-,-,-,-,-,-
COc1ccc(C2C=C(C)Nc3nc4ccccc4n32)cc1 (centres undefined),-,?,-,?,-,-
Cc1ccc2c(c1)c1c3n2CCNC3CCC1 (centres undefined),-,-,-,-,-60.5!,-
COc1ccc(/C=C/c2c([N+](=O)[O-])c(=O)n(C)c(=O)n2C)cc1OC,-,-,-75,-,-,-
COc1ccc(Cn2nnc3c(=O)[nH]c(C4CCN(S(=O)(=O)c5ccc(C)cc5)CC4)nc32)cc1,-,-,-,?,-,-
CN1CCCN(C(c2ccccc2)c2ccc(Cl)cc2)CC1 (centres undefined),-,-,-98.5,-,-,-[15.4 µM]
Cc1ccc(CNC(=O)C2CC(c3ccccc3C(F)(F)F)=NO2)cc1 (centres undefined),-,-,-158.3,-,-,-
O=C(Nc1ccc(Cl)cc1)N(C1=NCCC1)c1ccc(OC(F)F)cc1,-,-,-,-,-,-
Cc1ccccc1NC(=O)Cc1nc(COC(=O)CSc2ccc(F)cc2)cs1,-,.,-,.,-58.2,.
O=C(c1ccc(F)cc1)C1CCN(CCn2c(=S)[nH]c3ccccc3c2=O)CC1,.,.,.,.,.,-
COc1ccc2c(c1)C(=O)N1[C@H]3c4cc(OC)ccc4OC[C@@H]3[C@H](c3ccccc3)[C@]1(C)C(=O)N2,-,-,-,-,-,-
CSc1ccc(CN(C)C(=O)c2cccc(S(=O)(=O)N3CCN(Cc4ccccc4)CC3)c2)cc1,-121.8,-,-,-,-,-
CCN1C=C(Cc2ccccc2C)C2=C(C1)C(c1ccccc1C)C(C#N)=C(N)O2 (centres undefined),-,?,-,8.2µM,-,-
CCOC(=O)c1sc(=S)n(C)c1NC(=O)c1ccccc1C,-,-,-,-,-,-
CCCC(=O)N1CCN(c2ccc(NC(=O)c3cc4ccccc4o3)cc2Cl)CC1,?,-,-90,-,-,-
